From the supplement of paper PMC6555819

What follows are sequences tested on PPARg:RXRa 30nM:10nM, anti-RXR (NR concentration 30 nM, RXRa partner concentration 10 nM) (assay: PBM binding z-score (relative to random genomic background probes); higher = stronger binding; sequences stand for … in GC…GCGATTGACAGCGTAGAATGAAGG).
Method in brief: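 For binding z-scores, the reference was random background probes on custom Agilent 4×180K protein-binding microarrays. These arrays were incubated 1 h with ligand-free nuclear receptor dimers in PBS pH 7.4, 2% milk, 0.02% Triton X-100, 1 mM DTT, 0.2 mg/mL BSA and 0.4 mg/ml salmon testes DNA. Fluorescence was scanned after antibody detection of each partner (one per run) and regression-normalized.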

| Sequence | PBM binding z-score |
| --- | --- |
| ATCGAAAGGTCGACGAGGTGAATATACACCGTTT | 1.4 |
| CGTCCTAGGTCAAGGTCAGTGAAAGAGACTCGAA | 1.48 |
| CTCGAAAGGTCGTGCTCAGGTGAGCATACCAAAC | 1.02 |
| ATCGAAAGGTCGAAGGTGAGTATACCCACCCGAA | 2.14 |
| CCGGCTGGGGCAGAAAGGTTACCATACCATCCGG | -0.158 |
| AGAATGAGGTTATTAAGACCAGGGAATTGCGGTC | 0.533 |
| ATCGAACGGTCGAAGGTGAGTATACCCACCCGAA | 0.0354 |
| CATACAGGGTCAGCTAGGCAAGAGTAGGGACGGC | 0.458 |
| AGAATGAGGTTAAGATCAGGGAAACAGAATACAT | 1.11 |
| ACAGACAGGTGAGGGAAGGTAACTCAGCTGGACG | -0.39 |
| GCTAGTTGGTCAGTAGAAGGTCACACACCGGTCG | 0.306 |
| CCAGACAGGTGAGAAGGCAACTCAGCCTCGATTA | -0.21 |
| ATCTCTAGGTAAAGTTCCGTGAAAGATCGATAGA | 0.751 |
| TCTAGTTGGTCACGGAGGTCACGCACGACGGGTA | 3.7 |
| TTACCATGGTGAAAGGTCGTTGATGCACGCCTTG | 5.62 |
| CGAACTAGGTCATTGACAGGACATTGAATAGTAA | 4.27 |
| GGAACGAGGGCAAGTAGATAGCAGAGTTTGATGG | 0.0838 |
| AGAACGAGGGCACGCTGAGTTGATCGCAGAGTAG | 0.193 |
| CATCCAGGGTCAGCTAGGCCAGAGTAGGGACGGC | 0.549 |
| CCGAGTAGGTTATGGGGAATTCAGGCAACGGTGA | 0.671 |

| Sequence | PBM binding z-score |
| --- | --- |
| ACTCGGAGGACAAAGGTCGGAGCTACGCCAGTGA | 3.54 |
| GGAACGAGGGCAAAGTTGACAGCATCTGTCGACG | 7.72 |
| TCTTGTTGATCAAGCAGGTTAAGAAAGCCTGAGT | 2.49 |
| CCGAGTAGGTTATGGGGCCTTCAGGCAACGGTGA | 0.26 |
| TCTCGGAGGACGCGAAAGGTCAGAGCTCGACATC | 2.47 |
| TAGCCTAGGTCAGATTGGGCCAGTATACGCTATA | -0.437 |
| GATATTAGTTGAAAGGGCAACCGAATGATTCTCG | 2.47 |
| GGAACGAGGGCAAGCTGATAGCAGAGTTTGATGG | -0.285 |
| CCGACTGGGGCACGGTTACCATAACGCACAGCCA | -0.228 |
| GCAGACAGGTGGAACGCAGGTAACTCAGGGTGGC | -0.85 |
| AGAATGAGGCTATACGTAGATCAGGGAAGAAAGT | 0.101 |
| CCAGACAGGTGAGAAGGTACCTCAGCCTCGATTA | -0.397 |
| GCTAGCAGGCCATTTGCGTCACTCAATGACGGGC | -0.911 |
| ATCGAAAGTTCGACGAGGTGAGTATACACCGTTT | 0.0902 |
| CCTCAGAGGACAACAGGAGGTCAGAGCTGCCAGA | -0.374 |
| CGTCAAAGTTCAACTAAGGTAACGTACAGCACGC | 2.85 |
| GAAACAGGGTCAAGGCCAGAGTACGCGTATTGAT | 3.1 |
| GCTTGTAGATCAAGGTTAAGAACGACTAAGCTAA | 0.429 |
| TCTTGTAGATCAAAGGTTAAGAATGCCGAAGCCT | 8.02 |
| GCTTGTAGTTCAAGGTTAAGAAAGACTAAGCTAA | 0.473 |
